Measured values taken from PubChem BioAssay AID1159580 (chemical genetic matrix, 2015).
The whole screen tested about 5,500 compounds, of which about 2,000 (36%) were called active. Inconclusive results (about 18%) are left out. No stated cut-off is given here; in the data, active means normalized growth mostly below about 0.91 (no sharp cut-off); inconclusive means no clear call, values can overlap the other calls; inactive means mostly above about 0.92. This is one part of the list.

Assay: chemical genetic growth profiling, strain panel (AID 1159580);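 further: tested at 20 µM; growth read once vehicle control cultures reached saturation at 30 °C; 1 = growth at the plate median or of vehicle wells; lower values mean less growth of the strain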
Conditions: growth OD

Measured: normalized growth

COc1ccc2c3c1O[C@H]1C[C@@H](O)C=C[C@@]31CCN(C)C2
inactive: S. cerevisiae deletion strains, locus YJR075W, strain HOC1, active compounds read low 0.947 | S. cerevisiae deletion strains, locus YKL009W, strain mrt4, active compounds read low 1.02 | S. cerevisiae deletion strains, locus YKL068W, active compounds read low 1.02 | S. cerevisiae deletion strains, locus YKL085W, strain MDH1 (second series), active compounds read low 1 | S. cerevisiae deletion strains, locus YKL085W, strain MDH1, active compounds read low 1 | S. cerevisiae deletion strains, locus YKL160W, strain elf1, active compounds read low 0.996 | S. cerevisiae deletion strains, locus YKL190W, strain CNB1, active compounds read low 1.01 | S. cerevisiae deletion strains, locus YKR001C, strain vps1, active compounds read low 1.03 | S. cerevisiae deletion strains, locus YKR026C, strain gcn3, active compounds read low 0.974 | S. cerevisiae deletion strains, locus YKR091W, strain srl3, active compounds read low 0.99 | S. cerevisiae deletion strains, locus YLL001W, strain dnm1, active compounds read low 0.996 | S. cerevisiae deletion strains, locus YLL026W, active compounds read low 0.995 | S. cerevisiae deletion strains, locus YLL041C, strain sdh2, active compounds read low 0.999 | S. cerevisiae deletion strains, locus YLR027C, strain aat2, active compounds read low 0.989 | S. cerevisiae deletion strains, locus YLR039C, strain RIC1, active compounds read low 1.06 | S. cerevisiae deletion strains, locus YLR058C, strain SHM2, active compounds read low 1.01 | S. cerevisiae deletion strains, locus YLR102C, strain apc9, active compounds read low 1.02 | S. cerevisiae deletion strains, locus YLR113W, strain HOG1, active compounds read low 1.01 | S. cerevisiae deletion strains, locus YLR221C, strain rsa3, active compounds read low 1.02 | S. cerevisiae deletion strains, locus YLR258W, strain gsy2, active compounds read low 1 | S. cerevisiae deletion strains, locus YLR262C, strain YPT6 (second series), active compounds read low 0.984 | S. cerevisiae deletion strains, locus YLR262C, strain YPT6, active compounds read low 1.02 | S. cerevisiae deletion strains, locus YLR268W, strain sec22, active compounds read low 0.993 | S. cerevisiae deletion strains, locus YLR320W, strain mms22, active compounds read low 1.01 | S. cerevisiae deletion strains, locus YLR330W, strain CHS5, active compounds read low 1.01 | S. cerevisiae deletion strains, locus YLR342W, strain FKS1 (second series), active compounds read low 1.08 | S. cerevisiae deletion strains, locus YLR342W, strain FKS1, active compounds read low 1.01 | S. cerevisiae deletion strains, locus YLR357W, strain rsc2, active compounds read low 0.962 | S. cerevisiae deletion strains, locus YLR370C, strain arc18, active compounds read low 1 | S. cerevisiae deletion strains, locus YLR371W, strain rom2, active compounds read low 1.02 | S. cerevisiae deletion strains, locus YLR384C, strain iki3, active compounds read low 1.01 | S. cerevisiae deletion strains, locus YLR418C, strain cdc73, active compounds read low 0.991 | S. cerevisiae deletion strains, locus YML016C, strain PPZ1, active compounds read low 1 | S. cerevisiae deletion strains, locus YML032C, strain rad52, active compounds read low 1.04 | S. cerevisiae deletion strains, locus YML120C, strain ndi1, active compounds read low 0.979 | S. cerevisiae deletion strains, locus YML124C, strain tub3, active compounds read low 1.01 | S. cerevisiae deletion strains, locus YMR058W, strain fet3, active compounds read low 0.989 | S. cerevisiae deletion strains, locus YMR078C, strain ctf18, active compounds read low 1.03 | S. cerevisiae deletion strains, locus YMR125W, strain sto1, active compounds read low 0.965 | S. cerevisiae deletion strains, locus YMR129W, active compounds read low 1.01 | S. cerevisiae deletion strains, locus YMR205C, strain PFK2, active compounds read low 0.992 | S. cerevisiae deletion strains, locus YMR223W, strain ubp8, active compounds read low 1.04 | S. cerevisiae deletion strains, locus YMR231W, strain pep5, active compounds read low 1 | S. cerevisiae deletion strains, locus YMR263W, strain SAP30, active compounds read low 0.991 | S. cerevisiae deletion strains, locus YMR307W, strain GAS1, active compounds read low 1.06 | S. cerevisiae deletion strains, locus YNL067W, strain RPL9B, active compounds read low 0.989 | S. cerevisiae deletion strains, locus YNL071W, strain lat1, active compounds read low 1.01 | S. cerevisiae deletion strains, locus YNL128W, strain TEP1, active compounds read low 0.974 | S. cerevisiae deletion strains, locus YNL153C, strain GIM3, active compounds read low 0.982 | S. cerevisiae deletion strains, locus YNL183C, strain NPR1, active compounds read low 0.948 | S. cerevisiae deletion strains, locus YNL209W, strain ssb2, active compounds read low 1 | S. cerevisiae deletion strains, locus YNL233W, strain BNI4, active compounds read low 0.995 | S. cerevisiae deletion strains, locus YNL248C, strain rpa49, active compounds read low 0.996 | S. cerevisiae deletion strains, locus YNL250W, strain rad50, active compounds read low 1.01 | S. cerevisiae deletion strains, locus YNL271C, strain bni1, active compounds read low 1.02 | S. cerevisiae deletion strains, locus YNL298W, strain CLA4, active compounds read low 1.03 | S. cerevisiae deletion strains, locus YNL307C, strain MCK1, active compounds read low 1.05 | S. cerevisiae deletion strains, locus YNL322C, strain KRE1 (second series), active compounds read low 1 | S. cerevisiae deletion strains, locus YNL322C, strain KRE1, active compounds read low 1.01 | S. cerevisiae deletion strains, locus YNR049C, strain mso1, active compounds read low 1.01 | S. cerevisiae deletion strains, locus YNR052C, strain pop2, active compounds read low 1.02 | S. cerevisiae deletion strains, locus YOL006C, strain TOP1, active compounds read low 1.03 | S. cerevisiae deletion strains, locus YOL012C, strain htz1 0.856 | S. cerevisiae deletion strains, locus YOL147C, strain pex11, active compounds read low 1.01 | S. cerevisiae deletion strains, locus YOR001W, strain rrp6, active compounds read low 0.996 | S. cerevisiae deletion strains, locus YOR061W, strain CKA2, active compounds read low 1.01 | S. cerevisiae deletion strains, locus YOR069W, strain VPS5, active compounds read low 1.01 | S. cerevisiae deletion strains, locus YOR070C, strain gyp1, active compounds read low 1.01 | S. cerevisiae deletion strains, locus YOR080W, strain dia2, active compounds read low 0.994 | S. cerevisiae deletion strains, locus YOR083W, strain WHI5, active compounds read low 0.988 | S. cerevisiae deletion strains, locus YOR106W, strain vam3, active compounds read low 1 | S. cerevisiae deletion strains, locus YOR136W, strain idh2, active compounds read low 1.02 | S. cerevisiae deletion strains, locus YOR144C, strain elg1, active compounds read low 1.01 | S. cerevisiae deletion strains, locus YOR184W, strain ser1, active compounds read low 1.06 | S. cerevisiae deletion strains, locus YOR231W, strain MKK1, active compounds read low 0.987 | S. cerevisiae deletion strains, locus YOR265W, strain rbl2, active compounds read low 1 | S. cerevisiae deletion strains, locus YOR270C, strain vph1, active compounds read low 0.965 | S. cerevisiae deletion strains, locus YOR290C, strain snf2, active compounds read low 1.01 | S. cerevisiae deletion strains, locus YOR316C, strain cot1, active compounds read low 1.02 | S. cerevisiae deletion strains, locus YPL051W, strain arl3, active compounds read low 0.988 | S. cerevisiae deletion strains, locus YPL055C, strain LGE1, active compounds read low 0.935 | S. cerevisiae deletion strains, locus YPL078C, strain atp4, active compounds read low 1 | S. cerevisiae deletion strains, locus YPL106C, strain sse1, active compounds read low 1.01 | S. cerevisiae deletion strains, locus YPL240C, strain hsp82, active compounds read low 1.03 | S. cerevisiae deletion strains, locus YPL241C, strain CIN2, active compounds read low 1.01 | S. cerevisiae deletion strains, locus YPL256C, strain CLN2, active compounds read low 1.01 | S. cerevisiae deletion strains, locus YPR119W, strain clb2, active compounds read low 1 | S. cerevisiae deletion strains, locus YPR141C, strain kar3, active compounds read low 1.01 | S. cerevisiae deletion strains, locus YPR163C, strain tif3, active compounds read low 1.01 | S. cerevisiae deletion strains, locus YPR167C, strain met16, active compounds read low 1.01 | S. cerevisiae deletion strains, strain wtn01, active compounds read low 1 | S. cerevisiae strains, strain wild type, active compounds read low 1.02
